Calls of active or inactive are those of the source.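 How the source made its calls, unless noted: active means inhibition above 20% together with a positive visual image hit; inconclusive means visual image hit but inhibition not above 20%; inactive means no visual image hit.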
Test: inhibitors of TNFa-induced NFkB p65 translocation, primary screen, imaging, HUVEC, MLSMR starter and 10KST1 sets (AID 438);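 further: compound added about 3h40 before a 20 min TNFalpha stimulation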;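 on inhibition: signal is the nuclear over cytoplasmic p65 intensity ratio per well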
Conditions: HUVEC TNFa-induced p65 nuclear translocation; cell count: measured here: nuclei count (cytotoxicity indicator), at 2.08 µM; inhibition: at 2 µM, stronger effect = higher value, 0% TNFa-plus-vehicle, 100% no-TNFa wells

Compound | inhibition | cell count
Cc1nnc2n(-c3ccccc3)c(=O)c3c4c(sc3n12)CCCC4 | -4.7% (inactive) | 661
Cc1c(NC(=O)c2ccc(=O)oc2)c(=O)n(-c2ccccc2)n1C | -12.6% (inactive) | 553
Cc1nc2sc(C#N)c(N)c2c2c1CCCC2 | 0.2% (inactive) | 603
Fc1ccc(-c2cnc[nH]2)cc1 | 0.1% (inactive) | 501
CC(CCc1ccccc1)NCC(O)c1ccc(O)c(C(N)=O)c1 (stereo unspecified) | -8.1% (inactive) | 612
CCOC(=O)c1ccc2nc(NC(NC(C)=O)(C(=O)OC)C(F)(F)F)sc2c1 (stereo unspecified) | -8.2% (inactive) | 520
COc1cccc(N2C(=O)C(O)=C(C(C)=O)C2c2ccc(OC)c(OC)c2)c1 (stereo unspecified) | -3.8% (inactive) | 652
CCCCOc1ccccc1C(=O)NCCCC(=O)O | -3.8% (inactive) | 531
COc1ccc(CCn2c(=N)c(C#N)cc3c(=O)n4ccccc4nc32)cc1 | 1.4% (inactive) | 529
O=C(NC1CCS(=O)(=O)C1)c1c(NC(=O)C2COc3ccccc3O2)sc2c1CCCC2 (stereo unspecified) | -7% (inactive) | 657
Cc1nn(-c2ccccc2)c2c1C(=O)NC(=O)C(C)(C)C2 | 2.2% (inactive) | 526
O=C(Nc1ccccn1)NC(C(F)(F)F)C(F)(F)F | -2.9% (inactive) | 669
CCC(NC(=O)Nc1cc(OC)c(OC)c(OC)c1)(C(F)(F)F)C(F)(F)F | 3.4% (inactive) | 545
COC(=O)C(NC(C)=O)(Nc1ccccn1)C(F)(F)F (stereo unspecified) | -0.5% (inactive) | 499
CC1(C)CNC(=O)c2sc(N3CCOCC3)nc2C1 | -0.5% (inactive) | 330
CCN1CCc2c(C#N)c(N3CCCCC3)nc(NCc3ccccc3)c2C1 | -4.8% (inactive) | 466
CCOC(=O)CNC(=O)Nc1ccccc1C(=O)OC | -2.9% (inactive) | 676
CCn1nc(NC(=O)c2cccnc2)c2cc3ccccc3nc21 | -0.4% (inactive) | 522
Cn1c(=O)n(Cc2ccccc2)c(=O)c2c1nc(NCC1CCCO1)n2Cc1ccccc1 (stereo unspecified) | -8% (inactive) | 665
COc1ccc2c(c1)n([O-])c1c([n+]2=O)CCC1 | -4.7% (inactive) | 640

Compound | inhibition | cell count
COc1ccc2c(c1)[nH]c1c(=O)n(CC3CCCO3)cnc12 (stereo unspecified) | -0.4% (inactive) | 702
CC(=O)c1c(OCC(=O)O)ccc2c(C)cc(=O)oc12 | 0.3% (inactive) | 717
O=C1C2ON(c3ccccc3)C(c3cccnc3)C2C(=O)N1c1ccccc1 (stereo unspecified) | -4.7% (inactive) | 667
CCCCCn1c2nc3ccccc3nc2c2c(=O)n(CC(C)C)cnc21 | -4.1% (inactive) | 641
Cc1nc2c(o1)CCc1ccccc1C2O (stereo unspecified) | 3.6% (inactive) | 606
Clc1ccc(-n2ncc3c(NCCCn4ccnc4)ncnc32)cc1 | -10.7% (inactive) | 618
Nc1nnnn1/N=C/c1ccccn1 | -2.8% (inactive) | 568
c1ccc(CN2CCN(c3ncnc4c3[nH]c3ccccc34)CC2)cc1 | -13.1% (inactive) | 599
Cc1cc2c(c(=O)o1)C(Cc1ccccc1)C(C#N)=C(N)O2 (stereo unspecified) | -3.3% (inactive) | 706
COc1cc(NC(=O)NC(C)(C(F)(F)F)C(F)(F)F)cc(OC)c1OC | -5.8% (inactive) | 664
Cc1c(O)c(CN2CCCCC2)cc2c3c(c(=O)oc12)CCC3 | -5.5% (inactive) | 706
CCOC(=O)c1[nH]c2ccc(Br)cc2c1NC(=O)CNC | 5.1% (inactive) | 737
COc1ccc(CCn2c(=N)c(C(=O)NCc3ccco3)cc3c(=O)n4ccccc4nc32)cc1 | -4.9% (inactive) | 496
CN(C)/C=C1\N=C(c2ccc(Cl)cc2Cl)OC1=O | -4.8% (inactive) | 698
Cc1ccc(/C=N/n2nnnc2N)o1 | -1.3% (inactive) | 674
COc1ccccc1N=Cc1nc(-c2ccccc2)oc1OC(C)=O | -8.2% (inactive) | 451
Cc1ccc2[nH]c3c(N4CCOCC4)ncnc3c2c1 | -3.9% (inactive) | 599
CC(=O)C1=C(O)C(=O)N(c2ccc(C(=O)O)cc2)C1c1ccccc1 (stereo unspecified) | 4.5% (inactive) | 669
COc1ccccc1Nc1ncnc2c1cnn2-c1cccc(C)c1 | -11% (inactive) | 398

Test: reduction of polyQ htt aggregates in cells – imaging, exon1htt(103Q)mCFP cells, high-content imaging, primary screen (AID 483;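 active means visual image review flags a hit and inhibition of aggregation exceeds 20%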;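 further: compound exposure lasted 3 days before fixation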;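 on nuclei count: percent of the per-plate median nuclei count of sample wells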)
Conditions: exon1htt(103Q)mCFP cell line, aggregate imaging, at 2 µM; inhibition of aggregation: stronger effect = higher value; nuclei count: measured here: cell count, toxicity

Compound | inhibition of aggregation | nuclei count [%]
Cc1nnc2n(-c3ccccc3)c(=O)c3c4c(sc3n12)CCCC4 | 8% (inactive) | 95.5
Cc1c(NC(=O)c2ccc(=O)oc2)c(=O)n(-c2ccccc2)n1C | 1.2% (inactive) | 78.4
Cc1nc2sc(C#N)c(N)c2c2c1CCCC2 | -143% (inactive) | 3.6
Fc1ccc(-c2cnc[nH]2)cc1 | -41% (inactive) | 64.4
CC(CCc1ccccc1)NCC(O)c1ccc(O)c(C(N)=O)c1 (stereo unspecified) | -15.6% (inactive) | 103
CCOC(=O)c1ccc2nc(NC(NC(C)=O)(C(=O)OC)C(F)(F)F)sc2c1 (stereo unspecified) | -4% (inactive) | 93.1
COc1cccc(N2C(=O)C(O)=C(C(C)=O)C2c2ccc(OC)c(OC)c2)c1 (stereo unspecified) | 14% (inactive) | 104
CCCCOc1ccccc1C(=O)NCCCC(=O)O | -44.1% (inactive) | 119
COc1ccc(CCn2c(=N)c(C#N)cc3c(=O)n4ccccc4nc32)cc1 | -0.9% (inactive) | 100
O=C(NC1CCS(=O)(=O)C1)c1c(NC(=O)C2COc3ccccc3O2)sc2c1CCCC2 (stereo unspecified) | 3% (inactive) | 97.6
Cc1nn(-c2ccccc2)c2c1C(=O)NC(=O)C(C)(C)C2 | 9.8% (inactive) | 105
O=C(Nc1ccccn1)NC(C(F)(F)F)C(F)(F)F | -15.1% (inactive) | 118
CCC(NC(=O)Nc1cc(OC)c(OC)c(OC)c1)(C(F)(F)F)C(F)(F)F | 15.8% (inactive) | 97.5
COC(=O)C(NC(C)=O)(Nc1ccccn1)C(F)(F)F (stereo unspecified) | 12.2% (inactive) | 111
CC1(C)CNC(=O)c2sc(N3CCOCC3)nc2C1 | -17.3% (inactive) | 76.6
CCN1CCc2c(C#N)c(N3CCCCC3)nc(NCc3ccccc3)c2C1 | 16.8% (inactive) | 89.7
CCOC(=O)CNC(=O)Nc1ccccc1C(=O)OC | -5.8% (inactive) | 83.8
CCn1nc(NC(=O)c2cccnc2)c2cc3ccccc3nc21 | -3.3% (inactive) | 104
Cn1c(=O)n(Cc2ccccc2)c(=O)c2c1nc(NCC1CCCO1)n2Cc1ccccc1 (stereo unspecified) | -1.5% (inactive) | 104
COc1ccc2c(c1)n([O-])c1c([n+]2=O)CCC1 | -32.6% (inactive) | 113

Compound | inhibition of aggregation | nuclei count [%]
COc1ccc2c(c1)[nH]c1c(=O)n(CC3CCCO3)cnc12 (stereo unspecified) | 5.9% (inactive) | 73.4
CC(=O)c1c(OCC(=O)O)ccc2c(C)cc(=O)oc12 | 10.5% (inactive) | 97.8
O=C1C2ON(c3ccccc3)C(c3cccnc3)C2C(=O)N1c1ccccc1 (stereo unspecified) | -1.5% (inactive) | 104
CCCCCn1c2nc3ccccc3nc2c2c(=O)n(CC(C)C)cnc21 | 14.3% (inactive) | 105
Cc1nc2c(o1)CCc1ccccc1C2O (stereo unspecified) | -5% (inactive) | 106
Clc1ccc(-n2ncc3c(NCCCn4ccnc4)ncnc32)cc1 | -16.9% (inactive) | 105
Nc1nnnn1/N=C/c1ccccn1 | -8.1% (inactive) | 98.2
c1ccc(CN2CCN(c3ncnc4c3[nH]c3ccccc34)CC2)cc1 | 10.3% (inactive) | 94.4
Cc1cc2c(c(=O)o1)C(Cc1ccccc1)C(C#N)=C(N)O2 (stereo unspecified) | -2.1% (inactive) | 80.9
COc1cc(NC(=O)NC(C)(C(F)(F)F)C(F)(F)F)cc(OC)c1OC | -0.5% (inactive) | 83
Cc1c(O)c(CN2CCCCC2)cc2c3c(c(=O)oc12)CCC3 | 2.7% (inactive) | 106
CCOC(=O)c1[nH]c2ccc(Br)cc2c1NC(=O)CNC | -0.9% (inactive) | 113
COc1ccc(CCn2c(=N)c(C(=O)NCc3ccco3)cc3c(=O)n4ccccc4nc32)cc1 | -10% (inactive) | 94.4
CN(C)/C=C1\N=C(c2ccc(Cl)cc2Cl)OC1=O | 8.1% (inactive) | 71.7
Cc1ccc(/C=N/n2nnnc2N)o1 | 3.9% (inactive) | 132
COc1ccccc1N=Cc1nc(-c2ccccc2)oc1OC(C)=O | -25.8% (inactive) | 84.2
Cc1ccc2[nH]c3c(N4CCOCC4)ncnc3c2c1 | 18.9% (inactive) | 82.9
CC(=O)C1=C(O)C(=O)N(c2ccc(C(=O)O)cc2)C1c1ccccc1 (stereo unspecified) | 10.3% (inactive) | 101
COc1ccccc1Nc1ncnc2c1cnn2-c1cccc(C)c1 | 23.4% (inactive) | 92.4

Reference: PubChem BioAssay
